# Results reported in PubChem BioAssay (NCATS).
# Several values for one entry are separate records, joined by “and”; a condition that tells them apart may be missing. Equal values may be shown once. Unmarked numbers belong to inactive results. Records with an inconclusive call do not appear. Where a call stands in place of a potency, no number is given. Activity calls are given as the source filed them. Unless noted, the call rests on the fitted dose curve; in most records, active means well fitted curve in the direction sought with a large enough effect; inconclusive means small, poorly fitted or top-dose-only effect, or another doubt; inactive means no such curve, though single readings can be large; an effect the other way counts as inactive or inconclusive.
# Assays:
# [1] = Cell Viability - MRC5 (AID 434; calls by dose curve;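 further: potency means the concentration at half of the fitted maximal effect; cells exposed to compound for 40 hours at 37 °C; potency reflects cytotoxicity seen as loss of intracellular ATP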); settings: MRC5 lung fibroblast viability, qHTS
# How it was run: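 qHTS cytotoxicity in human lung fibroblast MRC5 cells; 40 hr treatment, 37 °C; cellular ATP by luciferase luminescence; DMSO = 0%, 100 uM tamoxifen = 100% inhibition; Hill-fit AC50.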
# [2] = Cellular Toxicity (caspase-3) HepG2 (AID 654); settings: HepG2 caspase-3 activation, luminescence, 0% = DMSO only, 100% = tamoxifen; series mostly up to 92.2 µM;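 further: cells exposed to compound for 16 hours before reading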
# How it was run: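 Cells plated 5 hr at 37 °C, compound added, incubated 16 hr at 37 °C. Caspase-Glo 3/7 reagent followed, 20 min at room temperature, then luminescence read. Activation scored as signal increase; AC50 from Hill fit.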
# [3] = MultiTox-Fluor Cytotoxicity Assay - LYMP1-001 - Dead Cells (AID 946); settings: LYMP1-001 lymphoblastoid cells, dead-cell protease fluorescence; series mostly up to 92.2 µM
# How it was run: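 LYMP1-001 lymphoblastoid cells (2500/well) treated 16 h at 37 C. Dead-cell protease cleavage of bis-AAF-R110 read at Ex/Em 485/520. Normalized to DMSO and 15 uM tetraoctylammonium bromide; AC50 from Hill fits.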
# [4] = Cell Viability - LYMP2-003 (AID 965); settings: LYMP2-003 lymphoblastoid cell viability; series mostly up to 92.2 µM;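 further: cells exposed to compounds for 24 h before reading; nearly all actives have a fitted effect of over 50% in size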
# How it was run: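 CellTiter-Glo luminescence quantified ATP loss after 24 h compound treatment of LYMP2-003 lymphoblastoid cells at 37 C. Titration series were fitted with the standard Hill equation to give AC50.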
# [5] = Cell Viability - LYMP2-013 (AID 970); settings: LYMP2-013 lymphoblastoid cells viability; series mostly up to 92.2 µM; further: nearly all actives have a fitted effect of over 55% in size
# How it was run: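 qHTS; 2500 lymphoblastoid cells/well; 5 hr 37 C settle; cpd 24 hr 37 C; CellTiter-Glo, 30 min RT; luminescence. AC50 = Hill fit.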
# [6] = Cell Viability - LYMP2-010 (AID 981); settings: LYMP2-010 lymphoblastoid cell viability, qHTS; series mostly up to 92.2 µM; further: nearly all actives have a fitted effect of over 55% in size; further: potency means the concentration at half of the fitted maximal effect
# How it was run: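 Luminescent ATP signal (CellTiter-Glo) served as the viability read-out. Cells of the human lymphoblastoid line were treated with compound over a concentration range for 24 hours at 37 C, and AC50 values came from Hill-equation modeling.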
# [7] = Cell Viability - LYMP2-022 (AID 987); settings: LYMP2-022 lymphoblastoid cell viability; series mostly up to 92.2 µM; further: nearly all actives have a fitted effect of over 55% in size; further: potency means the concentration at half of the fitted maximal effect
# How it was run: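 qHTS: human lymphoblastoid cells 2500/well; 5 hr 37 C; cpd added; 24 hr 37 C; CellTiter-Glo, 30 min RT; luminescence. AC50 via Hill fit; tetraoctylammonium bromide positive ctrl.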
# [8] = target: Retinoic acid receptor RXR-alpha (Homo sapiens) (UniProt P19793); assay: qHTS assay for small molecule agonists of retinoid X receptor alpha signaling (AID 588544; calls by dose curve); settings: HEK293T RXRa-UAS-bla, beta-lactamase reporter, 18 h; series mostly up to 76.7 µM
# [9] = qHTS assay for small molecule disruptors of the mitochondrial membrane potential - 5 hr assay (AID 651755; calls by dose curve; further: nearly all actives have a fitted effect of over 40% in size); settings: JC-1-type ratio dye; series mostly up to 92.2 µM
# How it was run: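 HepG2, 2,000 cells/well, overnight attach; cpd or DMSO 5 hr, 37C/5% CO2; Mito-MPS 30 min 37C; fluor 490/535 + 540/590 nm.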
# [10] = qHTS assay for environmental chemicals that activate the Aryl hydrocarbon Receptor (AhR) signaling pathway (AID 651777); settings: 1A2-DRE human hepatoma cells, luciferase, 24 h; activation: hits give high values; further: nearly all actives have a fitted effect of over 15% in size; further: potency means the concentration at half of the fitted maximal effect
# How it was run: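 Following a 24 hr incubation with test chemicals at 37 C and 5% CO2, 1A2-DRE human hepatoma cells received One-Glo reagent; after 30 min at room temperature, luciferase output reflected CYP1A2 induction via AhR.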
# [11] = Cell Viability - LYMP2-026 (AID 989); settings: LYMP2-026 lymphoblastoid cell viability, qHTS; series mostly up to 92.2 µM; further: nearly all actives have a fitted effect of over 50% in size
# How it was run: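 Luminescent ATP signal (CellTiter-Glo, 30 min room temperature) measures viable lymphoblastoid cells after 24 hr compound treatment at 37 C. Decreased ATP reflects acute toxicity; AC50 values come from Hill-equation modeling.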
# [12] = target: Vitamin D3 receptor (Homo sapiens) (UniProt P11473); assay: qHTS assay for small molecule antagonists of vitamin D receptor signaling (AID 588541; calls by dose curve;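 further: receptor activated by calcitriol during compound treatment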); settings: HEK293T VDR-UAS-bla, beta-lactamase ratio, antagonist mode; series mostly up to 76.7 µM
# How it was run: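 Antagonist-mode beta-lactamase reporter assay: HEK293T VDR-UAS-bla cells were exposed to titrated compound alongside 1-alpha,25-dihydroxyvitamin D3 at 3 nM final for 16 h. Values were normalized to the 50 nM agonist control and DMSO basal, with IC50 and efficacy from Hill equation fits.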
# [13] = target: Vitamin D3 receptor (Homo sapiens) (UniProt P11473); assay: qHTS assay for small molecule agonists of vitamin D receptor signaling (AID 588543; calls by dose curve); settings: HEK293T VDR-UAS-bla, beta-lactamase ratio, 16 h; series mostly up to 76.8 µM
# How it was run: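 Agonist-mode beta-lactamase reporter: HEK293T VDR-UAS-bla cells in charcoal-stripped 2% FBS, compound series 16 h 37 C, CCF4 2 h RT. EC50 from Hill fit, scaled against DMSO and 50 nM calcitriol control.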
# [14] = target: Thyroid hormone receptor beta (Homo sapiens) (UniProt P10828); assay: qHTS assay for small molecule agonists of thyroid hormone receptor beta signaling (AID 588545; calls by dose curve); settings: TR-UAS-bla GripTite HEK 293, beta-lactamase ratio, agonist mode, 18 h; series mostly up to 76.7 µM
# How it was run: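 TR-UAS-bla GripTite HEK 293 cells (2500/well, medium with 2% charcoal/dextran FBS) were treated in agonist mode for 18 h at 37 C, titrated. Beta-lactamase was read by CCF4 ratio after 2 h; normalized to 10 nM T3 (100%) and DMSO, Hill-fitted for EC50 and efficacy.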
# [15] = qHTS assay for cell viability of the p53RE-bla HCT-116 cell line (AID 743292); settings: p53RE-bla HCT-116 viability, ATP luminescence, 16 h; series mostly up to 95 µM; further: nearly all actives have a fitted effect of over 55% in size
# How it was run: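 After plating at 4,000 cells per well and a 5 h rest at 37 C, HCT-116 cells carrying p53RE-bla received test chemicals in DMSO. Sixteen hours later at 37 C, CellTiter-Glo was added and luminescence recorded following 30 min at room temperature.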
# Retinoic acid receptor RXR-alpha (Homo sapiens), sequence (P19793 whole entry, looked up): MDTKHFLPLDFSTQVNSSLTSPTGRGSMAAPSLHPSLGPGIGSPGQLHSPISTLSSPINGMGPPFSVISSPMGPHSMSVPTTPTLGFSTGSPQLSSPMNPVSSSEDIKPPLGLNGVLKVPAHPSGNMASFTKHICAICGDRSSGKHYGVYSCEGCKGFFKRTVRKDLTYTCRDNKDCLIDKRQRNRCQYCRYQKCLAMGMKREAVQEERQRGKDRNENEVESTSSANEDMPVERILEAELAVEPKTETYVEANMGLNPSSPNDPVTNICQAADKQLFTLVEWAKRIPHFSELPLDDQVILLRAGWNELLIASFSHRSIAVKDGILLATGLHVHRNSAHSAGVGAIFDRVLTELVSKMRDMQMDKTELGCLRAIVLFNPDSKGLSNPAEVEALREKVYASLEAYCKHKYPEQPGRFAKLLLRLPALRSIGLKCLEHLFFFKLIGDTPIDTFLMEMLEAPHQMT
# Thyroid hormone receptor beta (Homo sapiens), sequence (P10828 whole entry, looked up): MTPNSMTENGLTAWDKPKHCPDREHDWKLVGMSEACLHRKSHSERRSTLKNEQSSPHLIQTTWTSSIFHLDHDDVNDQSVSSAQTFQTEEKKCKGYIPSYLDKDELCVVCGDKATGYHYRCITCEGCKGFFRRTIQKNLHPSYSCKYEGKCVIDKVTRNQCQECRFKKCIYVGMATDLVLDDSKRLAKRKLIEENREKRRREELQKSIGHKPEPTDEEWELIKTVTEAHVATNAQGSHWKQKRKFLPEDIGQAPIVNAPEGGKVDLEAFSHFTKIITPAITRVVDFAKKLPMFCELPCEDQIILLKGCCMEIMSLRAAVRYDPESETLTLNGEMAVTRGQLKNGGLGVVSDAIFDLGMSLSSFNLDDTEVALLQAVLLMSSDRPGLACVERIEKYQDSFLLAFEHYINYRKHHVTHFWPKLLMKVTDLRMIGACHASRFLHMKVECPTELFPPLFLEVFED
# Vitamin D3 receptor (Homo sapiens), sequence (P11473 whole entry, looked up): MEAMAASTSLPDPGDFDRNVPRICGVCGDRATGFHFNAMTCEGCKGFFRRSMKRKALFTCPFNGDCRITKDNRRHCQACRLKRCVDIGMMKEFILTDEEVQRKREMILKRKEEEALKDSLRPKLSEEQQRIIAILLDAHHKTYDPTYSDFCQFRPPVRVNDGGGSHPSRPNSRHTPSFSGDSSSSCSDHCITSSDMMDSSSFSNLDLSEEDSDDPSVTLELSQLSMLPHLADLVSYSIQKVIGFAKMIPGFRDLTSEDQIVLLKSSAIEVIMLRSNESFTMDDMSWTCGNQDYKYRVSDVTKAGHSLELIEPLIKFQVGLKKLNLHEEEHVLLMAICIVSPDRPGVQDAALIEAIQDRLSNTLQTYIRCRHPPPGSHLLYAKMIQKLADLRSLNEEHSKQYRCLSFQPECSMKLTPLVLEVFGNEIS
SMILES,Potency [1],outcome [2],outcome [3],Potency [4],Potency [5],Potency [6],Potency [7],outcome [8],Potency [9],activation [10],Potency [11],outcome [12],outcome [13],Potency [14],Potency [15],Potency [10]
C=CCO,> 92 µM,inactive,inactive,inactive,inactive,inactive,inactive,inactive,inactive,-0.568%,,,,,,
CCC(Cl)[N+](=O)[O-] (stereo unspecified),> 92 µM,inactive,inactive,inactive,inactive,,,,inactive,-0.0264%,inactive,inactive,inactive,inactive,,
Clc1cccc(Cl)c1,> 92 µM,,,inactive,inactive,inactive,inactive,inactive,inactive,-1.27%,inactive,inactive,inactive,inactive,inactive,
Clc1ccccc1,> 92 µM,inactive,inactive,inactive,inactive,inactive,inactive,inactive,inactive,-0.0364%,inactive,inactive,inactive,inactive,,
ClCC(Cl)CCl,> 92 µM,inactive,,,,inactive,inactive,inactive,inactive,,inactive,inactive,inactive,inactive,inactive,
C=CCCl,> 92 µM,inactive,,inactive,inactive,,inactive,inactive,inactive,1.05%,inactive,inactive,inactive,,inactive,
Oc1ccc(Cl)c(Cl)c1Cl,> 92 µM,inactive,inactive,inactive,inactive,inactive,inactive,inactive,,3.11%,inactive,inactive,inactive,inactive,inactive,
CCBr,> 92 µM,inactive,inactive,inactive,inactive,inactive,inactive,inactive,inactive,,inactive,inactive,inactive,inactive,inactive,
CNC(=O)O/N=C/C(C)(C)S(C)=O (stereo unspecified),> 92 µM,,inactive,inactive,inactive,,inactive,inactive,inactive,,inactive,inactive,inactive,,inactive,
CN(C)c1ccc(N(C)C)cc1,,,inactive,,,50.1 µM (active),39.8 µM (active),inactive,inactive,12.9%,inactive,,,inactive,inactive,
ClCC(Br)CBr (stereo unspecified),,inactive,inactive,inactive,inactive,inactive,inactive,inactive,inactive,-0.863%,inactive,inactive,inactive,inactive,inactive,
CCOP(=S)(OCC)SCCSCC,,inactive,inactive,,inactive,inactive,inactive,inactive,inactive,1.01% and -2.18%,,,,inactive,inactive,
Nc1cc(Cl)cc(Cl)c1,> 92 µM,inactive,inactive,inactive,inactive,inactive,inactive,inactive,inactive,-0.276%,inactive,inactive,inactive,inactive,inactive,
N#CCCC#N,> 92 µM,inactive,inactive,inactive,inactive,inactive,inactive,,,0.758%,inactive,inactive,inactive,inactive,inactive,
C/C=C/C=O,,inactive,inactive,inactive,inactive,inactive,inactive,inactive,,,inactive,inactive,inactive,inactive,inactive,
CC[N+](=O)[O-],> 92 µM,inactive,inactive,inactive,inactive,inactive,inactive,inactive,inactive,-0.343%,inactive,inactive,inactive,,inactive,
c1ccc2c(c1)CCNC2,> 92 µM,,inactive,inactive,inactive,inactive,,,inactive,-1.3%,inactive,inactive,inactive,,,
Nc1ccc(Cc2ccc(N)c(Cl)c2)cc1Cl,> 92 µM,,inactive,inactive,inactive,inactive,inactive,,inactive,3.75%,inactive,inactive,inactive,,inactive,
O=[N+]([O-])CCO,,inactive,,inactive,inactive,inactive,inactive,inactive,,-2.02%,inactive,,,inactive,inactive,
c1ccc2c(c1)-c1cccc3c1c-2cc1ccccc13,,,,,,,,,,,,,,,,10 µM (active)
CC(=O)CCC(C)=O,,inactive,inactive,inactive,inactive,,inactive,inactive,inactive,1.06%,inactive,inactive,inactive,inactive,,
COc1ccccc1N,> 92 µM,inactive,inactive,inactive,,inactive,,inactive,inactive,-0.373%,,,,inactive,inactive,
O=[N+]([O-])c1ccccc1O,> 92 µM,inactive,inactive,inactive,inactive,inactive,inactive,inactive,inactive,0.0323%,inactive,,,inactive,inactive,
Oc1c(Cl)cccc1Cl,,inactive,inactive,inactive,inactive,inactive,,inactive,inactive,0.939%,,inactive,inactive,inactive,inactive,
COc1cc(-c2ccc(N)c(OC)c2)ccc1N,> 92 µM,inactive,inactive,inactive,inactive,,inactive,inactive,,,inactive,inactive,inactive,inactive,inactive,
COC(=O)c1ccccc1N,> 92 µM,inactive,inactive,inactive,inactive,inactive,inactive,inactive,,1.96%,inactive,inactive,inactive,inactive,inactive,
CC(Cl)(Cl)Cl,> 92 µM,inactive,inactive,,inactive,inactive,inactive,inactive,,-0.393% and 0.414%,inactive,inactive,inactive,inactive,inactive,
